Measurements from PubChem BioAssay (NCATS).
Records with an inconclusive call do not appear. Where a call stands in place of a potency, no number is given. The source made the active and inactive calls. Calls follow the shape of the dose curve; as a rule, active = well fitted inhibition curve with a large enough effect; inconclusive = small, poorly fitted or top-dose-only effect; inactive = no such curve, though single readings can be large or run the other way.

target: N-terminal Xaa-Pro-Lys N-methyltransferase 1 (Homo sapiens) (UniProt Q9BV86); assay: qHTS Assay for Inhibitors of N-terminal methyltransferase 1 (NTMT1): LOPAC validation of the NTMT1 SAHH-coupled ThioGlo3 Assay (AID 1347143); settings: recombinant NTMT1, SAHH-coupled ThioGlo3 fluorescence; series mostly up to 114 µM;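 also: SAH from peptide methylation measured as thiol fluorescence via SAHH coupling and ThioGlo3; nearly all actives have a fitted effect of over 70% in size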
Procedure, shortened: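 Inhibition of NTMT1 methylation of peptide SPKRIA is followed by converting SAH with SAHH and labelling the released thiol with ThioGlo3. Plates are read at 340/450nm before and 30 min after reagent addition, both at room temperature.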
Potency is read from the fitted curve at half-maximal effect.

Sequence of N-terminal Xaa-Pro-Lys N-methyltransferase 1 (Homo sapiens) (Q9BV86 whole entry, looked up): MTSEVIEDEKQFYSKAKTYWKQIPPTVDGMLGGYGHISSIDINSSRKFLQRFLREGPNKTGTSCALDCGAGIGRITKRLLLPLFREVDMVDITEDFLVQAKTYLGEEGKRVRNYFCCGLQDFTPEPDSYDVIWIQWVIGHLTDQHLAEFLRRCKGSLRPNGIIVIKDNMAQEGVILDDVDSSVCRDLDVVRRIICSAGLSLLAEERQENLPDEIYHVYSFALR

| SMILES | Potency |
| --- | --- |
| CCCn1c(=O)c2[nH]c(C3CCCC3)nc2n(CCCOC(=O)c2ccc(S(=O)(=O)F)cc2)c1=O | inactive |
| CCCN(CCC)C1CCc2cccc(O)c2C1 (stereo not drawn) | inactive |
| c1ccc2c(c1)[I+]c1ccccc1-2 | 50.1 µM (active) |
| Cc1sc2ccccc2c1CC1=NCCN1 | 79.4 µM (active) |
| c1ccc2cc(CC3=NCCN3)ccc2c1 | inactive |
| CCCN1CCc2cccc3c2[C@H]1Cc1ccc(O)c(O)c1-3 | 15.8 µM (active) |
| C[C@H](Cc1ccc2c(c1)OC(C(=O)O)(C(=O)O)O2)NC[C@H](O)c1cccc(Cl)c1 | inactive |
| C[C@@H]1O[C@@H](O[C@H]2C[C@@H](O)[C@]3(CO)[C@@H]4C(CC[C@]3(O)C2)[C@@]2(O)CC[C@H]([C@@H]3COC(=O)C3)[C@@]2(C)C[C@H]4O)[C@H](O)[C@H](O)[C@H]1O (stereo partly drawn) | inactive |
| C[C@H](N)Cc1cccc(C(F)(F)F)c1 | inactive |
| CCCN(CCC)C1Cc2cc(OC)c(OC)cc2C1 | inactive |
| CC(Cc1ccc(OCC(=O)O)cc1)NCC(O)c1cccc(Cl)c1 (stereo not drawn) | inactive |
| CCCN1CC[C@@H]2c3cc(O)ccc3CC[C@@H]21 | inactive |
| CCCN1CCC[C@@H](c2cccc(O)c2)C1 | inactive |
| O=S1(=O)N(CCN2CC=C(c3c[nH]c4cc(F)ccc34)CC2)c2cccc3c2N1CCC3 | 50.1 µM (active) |
| Nc1cc2c(ncn2CCOCP(=O)(O)O)c(=O)[nH]1 | inactive |
| NNC(N)=O | inactive |
| COc1ccc2c(c1O)-c1cccc3c1[C@@H](C2)N(C)CC3 | 56.2 µM (active) |

| SMILES | Potency |
| --- | --- |
| c1ccc2c(N3CCNCC3)cccc2c1 | 50.1 µM (active) |
| C=CCN1C[C@@H](C)N([C@H](c2ccc(C(=O)N(CC)CC)cc2)c2cccc(OC)c2)C[C@@H]1C | inactive |
| NCC(CP(=O)(O)O)c1ccc(Cl)cc1 (stereo not drawn) | inactive |
| NCC(O)c1cc(O)c(O)cc1F (stereo not drawn) | 56.2 µM (active) |
| C[N+](C)(C)CC#CCOC(=O)Nc1cccc(Cl)c1 | inactive |
| CC(C)NP(=O)(NC(C)C)OP(=O)(NC(C)C)NC(C)C | inactive |
| C[C@H]1C2Cc3ccc(O)cc3[C@@]1(C)CCN2CC1CC1 | inactive |
| NC(=O)c1cc(N2CC2)c([N+](=O)[O-])cc1[N+](=O)[O-] | inactive |
| C[N+]1(C)C2CCC1CC(OC(=O)c1c[nH]c3ccccc13)C2 (stereo not drawn) | 31.6 µM (active) |
| COc1ccc(OC)c(C(O)C(C)N)c1 (stereo not drawn) | inactive |
| Cc1cc([C@@H]2CCCN2C)on1 | inactive |
| CN(C(=O)Cc1ccc(Cl)c(Cl)c1)C(CN1CCCC1)c1cccc(OCC(=O)O)c1 (stereo not drawn) | inactive |
| NC(N)=Nc1ccc2[nH]c3c(c2c1)C[C@@]1(O)[C@H]2Cc4ccc(O)c5c4[C@@]1(CCN2CC1CC1)[C@H]3O5 | 22.4 µM (active) |
| OCc1cnc[nH]1 | inactive |
| OC1CCCCC1N1CCC(c2ccccc2)CC1 (stereo not drawn) | inactive |
| O=[N+]([O-])/C=C/c1ccc2c(c1)OCO2 | 39.8 µM (active) |
